Source: PubChem
GAA850 FXN act = FXN promoter activators, primary screen, cell-based, luciferase luminescence, HEK293 lucGAA850. HEK293 lucGAA850 FXN promoter luciferase reporter, 24 h; percent of 10 µM SAHA response. activation, % at 6 µM. actives 0.56% (n = 360,000);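 active = activation above the average of all compounds screened plus 3 SD, cutoff fixed separately per campaign, cut at about 7.5% in these data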
HSP90 inh = HSP90 inhibitors, primary screen, cell lysate, luminescence. Heat shock protein HSP 90 (rabbit reticulocyte lysate; luciferase refolding). AID 1789, 2009. inhibition, % at 5.6 µM. Rabbit reticulocyte lysate, luciferase refolding luminescence, 3 h. actives 0.91% (n = 290,000);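 active = inhibition above the screen-wide mean plus 3 SD, computed separately per campaign, cut at about 16% in these data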;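 also: inhibitors lower the luminescence because luciferase stays unfolded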
HSF1 inhib = HSF1 inhibitors in luciferase reporter cells, primary screen, cell-based, NIH3T3, luminescence; NIH3T3-HGL HSE-luciferase, MG132-induced, luminescence 8 h; stronger effect = lower value; activity change, negative = inhibition, % at 7.5 µM (by protocol); actives 0.77% (n = 300,000);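 active = more than half of replicate wells show activity change below -50%, luminescence cut by over half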;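 also: luciferase reports HSF-1 transcriptional activity via heat shock element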
AI-2 QS mod = Vibrio harveyi AI-2 quorum sensing modulators, primary screen, JMH597 strain, luminescence/OD600 ratio; Vibrio harveyi JMH597 AI-2 luminescence/OD600 ratio, 9 h; stronger effect = lower value; strain lacks LuxN and CqsS sensors; 0 = neutral-control median; activity change, % at 7.5 µM; actives 0.4% (n = 300,000); AID 2094, 2009; in the data active = activity change below about -75%, passing the limit was not always enough;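 also: luminescence divided by OD600 gain over 9 h not by final OD600 alone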
PG9 Ab binder = binders of HIV-1 gp120 antibody PG9, primary screen, biochemical, TR-FRET | HIV-1 gp120 / PG9 antibody interaction | TR-FRET gp120-PG9 antibody binding | inhibition, % at 6.7 µM | actives 0.43% (n = 360,000) | AID 624416, 2012; in the data active = inhibition above about 8.5%
SMARCA2 activ = SMARCA2 (BRM) function activators, primary screen, cell-based, luminescence, high throughput; MG213 cells, MMTV-luciferase reporter, dexamethasone, overnight; activation, % at 9.1 µM; actives 1% (n = 370,000); in the data active = activation above about 7.8%
HSP90 inh confirm = HSP90 inhibitors, confirmation, cell lysate, luminescence; actives 64% (n = 2,300); rabbit reticulocyte lysate, luciferase refolding luminescence, 3 h; inhibition, % at 5.9 µM; shares compounds with HSP90 inh; AID 1846, 2009; in the data active = inhibition above about 18%
FLuc counter = firefly luciferase inhibitors, HSP90 counter-screen, confirmation, artefact control for HSP90 inhibitor project, biochemical, luminescence, triplicate; shares compounds with HSP90 inh; purified native firefly luciferase; inhibition, % at 5.9 µM; actives 48% (n = 2,300); AID 1847, 2009;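 active = inhibition above the mean inhibition of all tested sample wells plus 3 SD, cut at about 10% in these data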
Target sequence (P08659 whole entry, looked up): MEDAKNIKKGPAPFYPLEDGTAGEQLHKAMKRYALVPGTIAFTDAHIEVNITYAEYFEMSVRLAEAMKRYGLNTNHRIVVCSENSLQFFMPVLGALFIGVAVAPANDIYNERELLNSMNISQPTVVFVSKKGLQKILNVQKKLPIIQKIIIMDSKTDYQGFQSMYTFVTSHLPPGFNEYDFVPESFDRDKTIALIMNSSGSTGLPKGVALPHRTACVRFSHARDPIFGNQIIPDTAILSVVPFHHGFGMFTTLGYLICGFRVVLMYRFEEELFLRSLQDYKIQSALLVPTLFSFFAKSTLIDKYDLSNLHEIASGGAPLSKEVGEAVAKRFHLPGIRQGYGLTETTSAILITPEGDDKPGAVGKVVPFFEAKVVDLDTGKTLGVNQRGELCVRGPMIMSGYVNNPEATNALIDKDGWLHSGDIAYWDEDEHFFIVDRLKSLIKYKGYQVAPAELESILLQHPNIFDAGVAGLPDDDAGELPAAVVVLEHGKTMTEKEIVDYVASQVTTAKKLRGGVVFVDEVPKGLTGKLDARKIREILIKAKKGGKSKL
Large screens that a line does not name were inactive (follow-up assays come after a bar, where shown). The list is not random: actives were taken first. Their share in the collection is about 3.4%.

Oc1ccc(/C=N/NC(=S)Nc2cccnc2)cc1O	none
COC(=O)[C@]12C[C@H](CC(=O)N3CCCCC3)C(=O)N(CCC3=CCCCC3)C1=C[C@H](C1CCCC1)O[C@@H]2C	none (no result: GAA850 FXN act, HSP90 inh, HSF1 inhib, AI-2 QS mod, PG9 Ab binder)
O=C(O)c1ccc2c(c1)SC1=NS(=O)(=O)CCN12	none
CC1(C)NC(=O)N(CCOc2cccc(Cl)c2Cl)C1=O	HSP90 inh 18 | HSP90 inh confirm inactive | FLuc counter inactive
C=CCNC(=O)Nc1ccc2c(c1)[C@@]1(CC(=O)N(CC(C)C)C1c1ccccc1)C(=O)N2C (stereo partly drawn)	none (no result: GAA850 FXN act, HSP90 inh, HSF1 inhib, AI-2 QS mod, PG9 Ab binder)
O=C(COC(=O)c1cccs1)c1ccccc1	none
Cc1ccc(N=Nc2ccc3ccccc3c2O)cc1	HSP90 inh 59, HSF1 inhib -73 | HSP90 inh confirm 77 | FLuc counter 73
COC(=O)C1=C(C)N(Cc2ccc(C(F)(F)F)cc2)C(=NCc2ccc3c(c2)OCO3)NC1c1ccccc1C(F)(F)F (stereo not drawn)	none (no result: GAA850 FXN act, HSP90 inh, HSF1 inhib, AI-2 QS mod)
Fc1ccc(C2=Nn3c(nnc3C3CCCCC3)SC2)cc1	none (no result: GAA850 FXN act, HSP90 inh, HSF1 inhib, AI-2 QS mod, PG9 Ab binder)
COc1ccccc1C(=O)N/N=C(\C)CC(=O)Nc1ccc2c(c1)OCCO2	none
CCC(C)(C)c1ccc2c(c1)C(=O)c1ccccc1C2=O	none
COc1cc(/C=N/Nc2nc3ccccc3s2)cc([N+](=O)[O-])c1O	HSP90 inh 29 | HSP90 inh confirm inactive | FLuc counter inactive
O=C(O)c1ccc(N/N=C/c2cc(Br)cs2)cc1	HSP90 inh 50 | HSP90 inh confirm 70 | FLuc counter 71
COC(=O)C1CSC(C(=O)OC)N1C(=O)Nc1c(C)cccc1C (stereo not drawn)	none
COc1ccc(-c2nn3c(-c4n[nH]c5c4CCC5)nnc3s2)cc1	none (no result: GAA850 FXN act, HSP90 inh, HSF1 inhib, AI-2 QS mod, PG9 Ab binder)
O=C(Nc1cccc(O)c1)c1noc2c1CCc1ccccc1-2	HSP90 inh 40 | HSP90 inh confirm 61 | FLuc counter 54
COC(=O)c1c(NC(=O)COC(=O)CCNS(=O)(=O)c2ccc(NC(C)=O)cc2)sc(C)c1C	none (no result: HSP90 inh)
COc1cc(SC)ccc1C(=O)Nc1ccc(Br)cn1	HSP90 inh 33 | HSP90 inh confirm 87 | FLuc counter 83
N#Cc1ccc(NC(=O)OC2CC3CC2[C@H]2CCCCN2C3)cc1 (stereo partly drawn)	none (no result: GAA850 FXN act, HSP90 inh, HSF1 inhib, AI-2 QS mod, PG9 Ab binder)
CC(=O)O[C@H]1C=C[C@@H](NC(=O)OC(C)(C)C)C1	none (no result: GAA850 FXN act, HSP90 inh, HSF1 inhib, AI-2 QS mod)
C[C@H]1CN([C@@H](C)CO)C(=O)CCCn2nncc2CO[C@@H]1CN(C)CC1CC1	none (no result: GAA850 FXN act, HSP90 inh, HSF1 inhib, AI-2 QS mod)
Cc1ccc(-c2nc(-c3nccc4ccccc34)oc2-c2ccccc2)cc1	HSP90 inh 23 | HSP90 inh confirm 41 | FLuc counter 46
CCCCN1CN2Cc3cc(F)ccc3C2CS1(=O)=O (stereo not drawn)	none (no result: GAA850 FXN act, HSP90 inh, HSF1 inhib, AI-2 QS mod, PG9 Ab binder)
O=C(O)c1cc(N/N=C/c2cccnc2)ccc1Cl	HSP90 inh 29.9 | HSP90 inh confirm 38.7 | FLuc counter inactive
CC(=O)Nc1cccc(-c2nc3ccccc3[nH]2)c1	none
CC(=O)Nc1ccc(-n2c(=O)c3ccccc3c3ccccc3c2=O)cc1	HSP90 inh 23.8 | HSP90 inh confirm inactive | FLuc counter inactive
COC(=O)N1C[C@H](OCc2ccccc2)[C@H]2C[C@@H]1c1ccccc1O2	none (no result: GAA850 FXN act, HSP90 inh, HSF1 inhib, AI-2 QS mod)
CC(=O)Nc1cccc(-c2csc(Nc3ccccn3)n2)c1	HSP90 inh 19 | HSP90 inh confirm inactive | FLuc counter inactive
